# A selection: hits, their analogues and other compounds. The true share with any hit is near 17%.
# TDP1 block = inhibitors of human tyrosyl-DNA phosphodiesterase TDP1 | recombinant TDP1, AlphaScreen DNA substrate cleavage | 0.28% of 350,000 active | Potency, µM (titrated, usually from 130 µM), inactives show at the top dose activity change, negative = inhibition, actives largely listed as inhibitors | AID 485290 | Q9NUW8; further: on the % scale 0 is the no-effect control and ±100 the full control effect; nearly all actives have a fitted effect of over 40% in size
#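 Signal: AlphaScreen proximity between streptavidin donor and anti-FITC acceptor beads on intact substrate. Reaction: Tdp1 1 nM, substrate 15 nM final, 5 min RT after 15 min compound preincubation.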
# DT40 TDP1 no CPT = qHTS for Inhibitors of human tyrosyl-DNA phosphodiesterase 1 (TDP1): qHTS in cells in absence of CPT | DT40 Tdp1-/- hTDP1 cells, no CPT, ATP luminescence, 48 h | Potency, µM (series often up to 46.2 µM), for inactives: at the top dose activity change, negative = growth inhibition, actives largely listed as inhibitors | 15% of 420,000 active; further: on the % scale 0 is the no-effect control and ±100 the full control effect; nearly all actives have a fitted effect of over 55% in size
#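 Chicken DT40 Tdp1-/- cells stably complemented with human TDP1 were seeded at 400 cells/well with DMSO in place of 20 nM camptothecin. After compound pinning, cells grew at least 48 hr at 37 °C; viability read by CellTiter-Glo luminescence.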
# TDP1 cell CPT = growth inhibition of DT40 Tdp1-/-;hTDP1 cells with camptothecin (screen for TDP1 inhibitors). 12% of 420,000 active. AID 686979. chicken DT40 Tdp1-/-;hTDP1 cells + 20 nM CPT, ATP luminescence, 48 h. Potency, µM (titrated, usually from 46.2 µM), without a hit: at the highest dose activity change, negative = growth inhibition, hits mostly inhibitors; further: on the % scale 0 is the no-effect control and ±100 the full control effect; nearly all actives have a fitted effect of over 55% in size
#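 Chicken DT40 Tdp1-/- cells complemented with human TDP1, 400 cells/well, exposed to compounds plus 20 nM camptothecin for at least 48 h at 37 C; viability read as ATP content by CellTiter-Glo luminescence.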
# ClpP mod = qHTS Assay for Activators of ClpP | ATP-dependent Clp protease proteolytic subunit (Bacillus subtilis (strain 168)), P80244 | purified B. subtilis ClpP, FRET peptide cleavage, 20 min | Potency, µM (doses to about 57.5 µM), inactives show at the highest dose activity change, negative = active | 1.9% of 340,000 active | AID 651965, 2013; active means well fitted falling curve with a large enough effect; inconclusive means small, poorly fitted or top-dose-only effect; inactive means no such curve, though single readings can be large or run the other way; further: the source files actives as falling curves though it sought activators and does not explain the sign; nearly all actives have a fitted effect of over 65% in size
# Target sequence (P80244 whole entry, looked up): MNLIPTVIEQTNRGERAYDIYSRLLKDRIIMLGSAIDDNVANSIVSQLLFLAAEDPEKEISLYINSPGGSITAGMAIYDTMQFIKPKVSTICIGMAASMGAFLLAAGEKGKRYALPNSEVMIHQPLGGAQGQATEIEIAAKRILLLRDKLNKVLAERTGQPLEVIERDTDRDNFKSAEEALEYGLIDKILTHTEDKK
#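 FRET quenching reversal measured ClpP activation: 10 microg/mL B. subtilis ClpP at pH 8 with the FRET-FV decapeptide, read at 430 nm after 320 nm excitation. The 20-min minus 0-min signal was scaled between DMSO/no-enzyme wells and ADEP (5.8 microM final).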
# * hit, by the source's call; ? = inconclusive; . = no result given; ! = a repeat was not active; [ ] = another dose, or the depositor's remark. Unless noted, the call rests on the fitted dose curve; in most records, active means well fitted curve in the direction sought with a large enough effect; inconclusive means small, poorly fitted or top-dose-only effect, or another doubt; inactive means no such curve, though single readings can be large; an effect the other way counts as inactive or inconclusive. Potency means the concentration at half of the fitted maximal effect.
SMILES,TDP1 block,DT40 TDP1 no CPT,TDP1 cell CPT,ClpP mod
CC(=O)Nc1ccc(NC(=O)CSc2ccc3nnc(-c4cccnc4)n3n2)cc1,-14%,18%,-3%,-2%
CCn1c(Sc2ccc([N+](=O)[O-])cn2)nnc1-c1ccco1,-11%,2.1µM*,1.6µM*,.
COc1ccc(-c2noc(CN(C(=O)Cc3ccc(C)cc3)C(C)C)n2)cc1,2%,?,?,1%
CCC1CN(CCNC(=O)c2ccc3c(c2)OCO3)Cc2cc(OC)ccc2O1 (centres undefined),.,?,-5%[9.04 µM],.
CCNC(=O)/C(C#N)=C/c1c(N2CCN(c3ccccc3)CC2)nc2c(C)cccn2c1=O,.,?,?,1%
CCCCNc1c(-c2ccc(OC)c(SC(C)CC)c2)nc2ccc(Cl)cn12 (centres undefined),0%,26µM*,26µM*,-8%
Cc1c(C)n(CCCN(C)C)c2ncnc(Nc3ccccc3)c12,.,23%,14%,-13%
O=C1C(=Cc2ccccc2[N+](=O)[O-])Cc2ccccc21,.,3.3µM*,2.6µM*,0%
COc1ccc(Br)cc1CN1CCN(Cc2c[nH]c3ccccc23)CC1,.,7.3µM*,4.6µM*,0%
O=[N+]([O-])/C(C(Cl)=C(Cl)Cl)=C(/NC1CC1)Sc1ccccc1,5%,23µM*,?,.
COc1cccc(C(=O)Oc2c(CN3CCOCC3)cc(Cl)c3cccnc23)c1,7%,0.82µM*,0.73µM*,0%
O=C(Cc1cccc2ccccc12)N/N=C/c1ccc(Sc2cccc3cccnc23)o1,1%,.,.,.
O=c1c(-c2ccccc2)nc2cnc(Oc3ccccc3)nc2n1Cc1cccs1,.,?,-8%,.
CCN(CC)S(=O)(=O)c1ccc(NC(=O)C(C)N(c2ccc(OC)cc2)S(C)(=O)=O)cc1 (centres undefined),4%,18µM*,?,-1%
CC(C)Nc1nc(-c2ccccc2)nc(-n2ccnc2)n1,8%,-27%,-3%,3%
CCOC(=O)c1sc(NC(=O)c2cc3ccccc3o2)nc1C,2%,-11%,0%,0%
Cc1ccc(NC(=O)C2CCN(C(=O)c3ccco3)CC2)cc1C,.,-1%,-4%,.
CC(=O)N(OCc1ccccc1)[C@@H]1c2cc(C#N)ccc2OC(C)(C)[C@H]1O,7%,.,.,.
Cc1ccc(-c2ccc(=O)n(CC(=O)NCc3ccco3)n2)cc1,2%,-1%,-1%,-13%
CN(C(=O)CSc1nc2ccccc2o1)C1CCCCC1,0%,29µM*,?,.
Cc1cc(N/N=C/c2ccc([N+](=O)[O-])o2)nc2ccccc12,-2%,18µM*,18µM*,.
CCN(C[C@H]1N[C@@](CC)(C(=O)OC)[C@H]2C(=O)N(Cc3ccccc3)C(=O)[C@@H]12)S(=O)(=O)c1ccc(OC(F)(F)F)cc1,-1%,16µM*,?,-1%
S=C1Cc2ccccc2N1,5%,0.73µM*,0.92µM*,-1%
CC(=O)OCC(=O)[C@@]12OC3(CCCC3)O[C@@H]1C[C@H]1[C@@H]3CCC4=CC(=O)C=C[C@]4(C)[C@@]3(F)[C@@H](O)C[C@@]12C,4%,4.6µM*,2.3µM*!,0%
O=C(Nc1c(C(=O)O)[nH]c2ccc(F)cc12)c1cccc(C(F)(F)F)c1,.,-3%,1%,.
SMILES,TDP1 block,DT40 TDP1 no CPT,TDP1 cell CPT,ClpP mod
Cc1noc(C)c1COc1ccc(C(=O)O)cc1,6%,-11%,-10%,.
FC(F)(F)c1ccccc1Cc1c(-c2cccc(Cl)c2)nc2c3ccccc3ccn12,.,21µM*,?,-3%
CCN1C(=O)c2ccc(C(=O)Nc3c(C)cc(C)cc3C)cc2C1=O,4%,-8%,36%,.
Cc1nn(CC(=O)N2CCN(c3ccccc3F)CC2)c(=O)c2cccn12,-3%,-16%,3%,1%
O=C(NN=Cc1cc([N+](=O)[O-])ccc1O)c1cccc2ccccc12,.,7.3µM*,7.3µM*,-1%
CCOC(=O)CSc1nc2cc(C)ccc2cc1C#N,-6%,10µM*,13µM*,-20%
CCC(=O)N1CCc2cc(Br)cc(S(=O)(=O)N3CCCC(C(=O)Nc4cccc(Cl)c4C)C3)c21 (centres undefined),-2%,12µM*,15µM*,2%
O=C(NCCc1ccccc1)C1CCN(C(=O)c2sccc2-n2cccc2)CC1,2%,?,-7%,-1%
COc1cccc(C(=O)NCCS(=O)(=O)N2CCN(C(=O)c3ccco3)CC2)c1,.,-1%,4%,-1%
CCc1ccc(Nc2n[n+](-c3ccccc3)c(-c3ccc(N(CC)CC)cc3)s2)cc1,.,9.2µM*,6.5µM*,4%
O=C1/C(=C/Nc2ccc3c(c2)OCO3)CCc2ccccc21,1%,?,26µM*,1%
O=S(=O)(Nc1ccc(-c2ccc(N3CCCC3)nn2)cc1)c1cc(F)ccc1F,3%,-46%,?,-2%
Cc1occc1-c1nnc(SCC(=O)c2cc3ccccc3oc2=O)o1,6%,-10%,-11%,28µM*
NC(=O)N1c2ccccc2C=Cc2ccccc21,-3%,?,?,3%
CCC1(CC)C(=O)C2=C3C1[C@H](C(=O)OC)CC(C(=O)OC)C[C@H]3[C@H]1C(=O)N(C)C(=O)[C@H]1[C@H]2C (some centres undefined),5%,.,.,.
COCCNc1nc(NCc2ccc(NC(C)=O)cc2)c2sc(-c3ccccc3)cc2n1,.,4.1µM*,3.3µM*,?
COc1ccc(-n2nnnc2C2(C)CCC(=O)N2Cc2ccccc2)cc1 (centres undefined),.,8%,20%,-3%
CCCCn1c(N)c(N(CCOC)C(=O)c2ccc(-c3ccc(C(C)=O)cc3)o2)c(=O)[nH]c1=O,0%,-20%,-3%,32µM*
COCCCNC(=O)c1c(N)n(/N=C/c2cccnc2)c2nc3ccccc3nc12,7%,6.5µM*,?,3%
C=CCOC(=O)C(C#N)c1nc2ccccc2nc1N1CCN(Cc2ccccc2)CC1 (centres undefined),7%,23µM*,?,-4%
COc1cccc(CNC(=O)CN2C(=O)N(c3cc(C)ccc3C)S(=O)(=O)c3ccccc32)c1OC,1%,23µM*,13µM*,-2%
Cc1cc(C)cc(NC(=O)c2sc3nc(-c4ccccc4)cn3c2C)c1,4%,12µM*,15µM*,-21%
COc1ccc(OCc2nc3ccccc3n2C(C)c2ccccc2)cc1 (centres undefined),.,?,?,-24%
O=C1C2CC=CCC2C(=O)N1c1cccc(OS(=O)(=O)c2ccc3ccccc3c2)c1 (centres undefined),2%,?,?,-6%
CC(=O)N1c2ccc(S(=O)(=O)N3CCCC3C(=O)NCc3ccc(Cl)cc3)cc2CC1C (centres undefined),.,?,21µM*,3%
CCCCn1c(N)c(N(CC(C)C)C(=O)CCCc2nc3ccccc3s2)c(=O)[nH]c1=O,-12%,0%,4%,7.1µM*

# Assay outcomes (PubChem)
